# Results: PubChem BioAssay AID1159580 (chemical genetic matrix, 2015)
# About 2,000 (36%) of roughly 5,500 compounds were called active. Inconclusive results (about 18%) are left out. The list shows a part of the results. Unmarked numbers belong to inactive results. Cut-off read from the data, not from the text of the source: active = normalized growth mostly below about 0.91 (no sharp cut-off); inconclusive = no clear call, values can overlap the other calls; inactive = mostly above about 0.92.
# Assay: chemical genetic growth profiling, strain panel (AID 1159580);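 note: tested at 20 µM; growth read once vehicle control cultures reached saturation at 30 °C; 1 = growth at the plate median or of vehicle wells; lower values mean less growth of the strain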
# Conditions: S. cerevisiae deletion strains, growth OD
smiles,measurement,setting,value
O=[N+]([O-])c1cc(C(F)(F)F)ccc1-n1ccc(-c2cccs2)n1,normalized growth,"locus YAR019C, strain CDC15, stronger effect = lower value",0.953
same,normalized growth,"locus YBL105C, strain PKC1, stronger effect = lower value",0.952
same,normalized growth,"locus YBR135W, strain CKS1, stronger effect = lower value",0.948
same,normalized growth,"locus YBR136W, strain MEC1, stronger effect = lower value",0.954
same,normalized growth,"locus YBR160W, strain CDC28, stronger effect = lower value",0.956
same,normalized growth,"locus YDL017W, strain CDC7, stronger effect = lower value",0.955
same,normalized growth,"locus YDL028C, strain MPS1, stronger effect = lower value",0.958
same,normalized growth,"locus YDL101C, strain DUN1, stronger effect = lower value",0.959
same,normalized growth,"locus YDL108W, strain KIN28, stronger effect = lower value",0.951
same,normalized growth,"locus YDL132W, strain cdc53, stronger effect = lower value",0.96
same,normalized growth,"locus YDL214C, strain PRR2, stronger effect = lower value",0.88
same,normalized growth,"locus YDR052C, strain DBF4, stronger effect = lower value",0.951
same,normalized growth,"locus YDR054C, strain cdc34, stronger effect = lower value",0.95
same,normalized growth,"locus YDR226W, strain ADK1, stronger effect = lower value",0.952
same,normalized growth,"locus YDR477W, strain SNF1, stronger effect = lower value",0.879
same,normalized growth,"locus YER123W, strain YCK3, stronger effect = lower value",0.846
same,normalized growth,"locus YER133W, strain GLC7, stronger effect = lower value",0.846
same,normalized growth,"locus YFL009W, strain cdc4, stronger effect = lower value",0.952
same,normalized growth,"locus YFL029C, strain CAK1, stronger effect = lower value",0.952
same,normalized growth,"locus YFR003C, strain YPI1, stronger effect = lower value",0.951
same,normalized growth,"locus YFR019W, strain FAB1, stronger effect = lower value",0.945
same,normalized growth,"locus YFR028C, strain CDC14, stronger effect = lower value",0.952
same,normalized growth,"locus YGR040W, strain KSS1, stronger effect = lower value",0.882
same,normalized growth,"locus YGR052W, strain FMP48, stronger effect = lower value",0.933
same,normalized growth,"locus YGR092W, strain DBF2, stronger effect = lower value",0.754
same,normalized growth,"locus YHR030C, strain SLT2, stronger effect = lower value",0.76 (active)
same,normalized growth,"locus YHR079C, strain IRE1, stronger effect = lower value",0.87
same,normalized growth,"locus YHR082C, strain KSP1, stronger effect = lower value",0.968
same,normalized growth,"locus YHR205W, strain SCH9, stronger effect = lower value",0.913
same,normalized growth,"locus YIL147C, strain SLN1, stronger effect = lower value",0.957
same,normalized growth,"locus YJL095W, strain BCK1, stronger effect = lower value",0.863
same,normalized growth,"locus YJL128C, strain PBS2, stronger effect = lower value",0.897
same,normalized growth,"locus YJL157C, strain FAR1, stronger effect = lower value",0.84
same,normalized growth,"locus YJR016C, strain ILV3, stronger effect = lower value",0.958
same,normalized growth,"locus YJR066W, strain TOR1 (second series), stronger effect = lower value",0.839
same,normalized growth,"locus YJR066W, strain TOR1, stronger effect = lower value",0.889
same,normalized growth,"locus YKL048C, strain ELM1, stronger effect = lower value",0.914
same,normalized growth,"locus YKL067W, strain YNK1, stronger effect = lower value",0.88
same,normalized growth,"locus YKL101W, strain HSL1, stronger effect = lower value",0.875
same,normalized growth,"locus YKL193C, strain SDS22, stronger effect = lower value",0.957
same,normalized growth,"locus YKL203C, strain TOR2, stronger effect = lower value",0.919
same,normalized growth,"locus YLR113W, strain HOG1, stronger effect = lower value",0.789 (active)
same,normalized growth,"locus YLR133W, strain CKI1, stronger effect = lower value",0.88
same,normalized growth,"locus YLR403W, strain SFP1, stronger effect = lower value",0.804
same,normalized growth,"locus YML070W, strain DAK1, stronger effect = lower value",0.87
same,normalized growth,"locus YMR001C, strain CDC5, stronger effect = lower value",0.947
same,normalized growth,"locus YMR205C, strain PFK2 (second series), stronger effect = lower value",0.896
same,normalized growth,"locus YMR277W, strain FCP1, stronger effect = lower value",0.958
same,normalized growth,"locus YNL006W, strain LST8, stronger effect = lower value",0.956
same,normalized growth,"locus YNL020C, strain ARK1, stronger effect = lower value",0.861
same,normalized growth,"locus YNL161W, strain CBK1, stronger effect = lower value",0.949
same,normalized growth,"locus YNL183C, strain NPR1, stronger effect = lower value",0.92
same,normalized growth,"locus YNL207W, strain RIO2, stronger effect = lower value",0.947
same,normalized growth,"locus YNL222W, strain SSU72, stronger effect = lower value",0.965
same,normalized growth,"locus YNL307C, strain MCK1 (second series), stronger effect = lower value",0.862
same,normalized growth,"locus YOL078W, strain AVO1, stronger effect = lower value",0.952
same,normalized growth,"locus YOL136C, strain PFK27, stronger effect = lower value",0.883
same,normalized growth,"locus YOR061W, strain CKA2, stronger effect = lower value",0.827
same,normalized growth,"locus YOR119C, strain RIO1, stronger effect = lower value",0.932
same,normalized growth,"locus YOR231W, strain MKK1, stronger effect = lower value",0.886
same,normalized growth,"locus YOR329C, strain SCD5, stronger effect = lower value",0.947
same,normalized growth,"locus YPL031C, strain PHO85, stronger effect = lower value",0.872
same,normalized growth,"locus YPL153C, strain RAD53, stronger effect = lower value",0.92
same,normalized growth,"locus YPL204W, strain HRR25, stronger effect = lower value",0.885
same,normalized growth,"locus YPL209C, strain IPL1, stronger effect = lower value",0.959
same,normalized growth,"locus YPL256C, strain CLN2, stronger effect = lower value",0.864
same,normalized growth,"locus YPR025C, strain CCL1, stronger effect = lower value",0.95
same,normalized growth,"locus YPR106W, strain ISR1, stronger effect = lower value",0.954
same,normalized growth,"locus YPR111W, strain DBF20, stronger effect = lower value",0.936
same,normalized growth,"strain NNK1, stronger effect = lower value",0.926
same,normalized growth,"strain TSCII, stronger effect = lower value",0.955
